Results from PubChem BioAssay (NCATS).
Results filed as inconclusive are left out. Where a call stands in place of a potency, no number is given. Activity calls are given as the source filed them. Unless noted, the call rests on the fitted dose curve; in most records, active means well fitted cell-killing curve with a large enough effect; inconclusive means small, poorly fitted or top-dose-only effect; inactive means flat fitted curve, though single readings scatter.

Legend:
[1] = Cell Viability - LYMP2-006 (AID 978); further: series mostly up to about 92 µM; nearly all actives have a fitted effect of over 60% in size
Procedure, shortened: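 Human lymphoblastoid cells, 2500 per well, were preincubated 5 hr at 37 C, then exposed to compounds for 24 hr at 37 C in complete medium. Viability was read as intracellular ATP by CellTiter-Glo luminescence; AC50 from Hill-equation fits of qHTS concentration-response data.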

[2] = Cell Viability - LYMP2-007 (AID 979);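 further: cells exposed to compound for 24 h before reading; nearly all actives have a fitted effect of over 60% in size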
Procedure, shortened: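 Human lymphoblastoid cells (2500/well) were plated in complete medium, incubated 5 hr at 37 C, then exposed to compounds for 24 hr at 37 C. Intracellular ATP was read by CellTiter-Glo luminescence after 30 min at room temperature; AC50 from Hill fits.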

[3] = Cell Viability - LYMP2-008 (AID 980); further: nearly all actives have a fitted effect of over 60% in size
Procedure, shortened: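 Human lymphoblastoid cells (2500/well) were plated, held 5 hr at 37 C, then exposed to compounds for 24 hr at 37 C in complete medium. Intracellular ATP was read by CellTiter-Glo luminescence; AC50 from Hill-fitted concentration-response.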

[4] = Cell Viability - LYMP2-010 (AID 981); further: nearly all actives have a fitted effect of over 55% in size
Procedure, shortened: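 Human lymphoblastoid LYMP2-010 cells (2500/well) were preincubated 5 hr at 37 C, then exposed to compounds for 24 hr at 37 C in complete medium. Intracellular ATP was measured by CellTiter-Glo luminescence after 30 min at room temperature; AC50 from Hill-fitted concentration-response.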

[5] = Cell Viability - LYMP2-012 (AID 982);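 further: cellular ATP by luciferase luminescence where a drop means cytotoxicity; cells exposed to compound for one day before reading; nearly all actives have a fitted effect of over 55% in size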
[6] = Cell Viability - LYMP2-014 (AID 983); further: series mostly up to about 92 µM; nearly all actives have a fitted effect of over 50% in size
Procedure, shortened: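 Human lymphoblastoid cells (2500/well) were pre-incubated 5 hr at 37 C, then exposed to compounds in complete medium for 24 hr at 37 C. Intracellular ATP was read by CellTiter-Glo luminescence after 30 min at room temperature; AC50 from Hill fits.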

[7] = Cell Viability - LYMP2-016 (AID 984); further: nearly all actives have a fitted effect of over 55% in size
Procedure, shortened: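 Human lymphoblastoid cells (LYMP2-016), 2500/well in complete medium, preincubated 5 hr at 37 C, then compound-treated 24 hr at 37 C. Intracellular ATP read by CellTiter-Glo luminescence after 30 min at room temperature; AC50 from Hill-equation concentration-response fits.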

[8] = Cell Viability - LYMP2-018 (AID 985);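 further: compound exposure lasted 24 hr at 37 °C; nearly all actives have a fitted effect of over 50% in size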
Procedure, shortened: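 Human lymphoblastoid cells (2500/well) were pre-incubated 5 hr at 37 C, then exposed to compounds for 24 hr at 37 C in complete medium. Viability was read as intracellular ATP by CellTiter-Glo luminescence; AC50 values came from Hill-equation fits.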

[9] = Cell Viability - LYMP2-020 (AID 986); further: series mostly up to about 92 µM; nearly all actives have a fitted effect of over 55% in size
Procedure, shortened: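 Human lymphoblastoid cells, 2500/well, were pre-incubated 5 hr at 37 C, then exposed to compounds for 24 hr at 37 C in complete medium. Intracellular ATP was read by CellTiter-Glo luminescence, and AC50 was derived by Hill fitting of concentration-response data.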

[10] = Cell Viability - LYMP2-022 (AID 987); further: nearly all actives have a fitted effect of over 55% in size
Procedure, shortened: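 Human lymphoblastoid cells, 2500/well, preincubated 5 hr at 37 C, then exposed to compounds over a concentration range for 24 hr at 37 C in complete medium. Viability read as intracellular ATP by CellTiter-Glo luminescence after 30 min at room temperature; AC50 from Hill fits.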

[11] = Cell Viability - LYMP2-026 (AID 989); further: nearly all actives have a fitted effect of over 50% in size
Procedure, shortened: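 Human lymphoblastoid cells (2500/well) in complete medium were preincubated 5 hr at 37 C, then exposed to compounds for 24 hr at 37 C. Cellular ATP was read by CellTiter-Glo luminescence; AC50 from Hill-equation fits of concentration-response data.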

[12] = Cell Viability - LYMP1-002 - Assay at 40 hr (AID 994); further: nearly all actives have a fitted effect of over 60% in size
Procedure, shortened: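 Human lymphoblastoid cells, 2500/well in complete medium, were preincubated 5 hr at 37 C, then exposed to compounds for 40 hr at 37 C. Intracellular ATP was read by CellTiter-Glo luminescence after 30 min at room temperature; AC50 from Hill-equation fits.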

[13] = qHTS Assay for Identification of Small Molecule Inducers of Hypoxia Response (AID 2120; active means well fitted curve in the direction sought with a large enough effect in the signal ratio, with a control signal flat, not every such curve was filed as active; the % refers to the signal ratio)
Procedure, shortened: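 HRE-beta-lactamase reporter in CellSensor HRE-bla ME-180 cells, 2500 cells/well in Opti-MEM with 0.5% dialyzed FBS; compounds tested as titration series, 17 h at 37 degrees C. CCF4 substrate 2.5 h at room temperature; AC50 from 460/530 nm ratio.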

[14] = target: Estrogen receptor (Homo sapiens) (UniProt P03372); assay: qHTS assay for small molecule antagonists of estrogen receptor alpha signaling (AID 588513; active means well fitted curve in the direction sought with a large enough effect in the signal ratio, with a control signal flat, not every such curve was filed as active; the % refers to the signal ratio)
Estrogen receptor (Homo sapiens), sequence (P03372 whole entry, looked up): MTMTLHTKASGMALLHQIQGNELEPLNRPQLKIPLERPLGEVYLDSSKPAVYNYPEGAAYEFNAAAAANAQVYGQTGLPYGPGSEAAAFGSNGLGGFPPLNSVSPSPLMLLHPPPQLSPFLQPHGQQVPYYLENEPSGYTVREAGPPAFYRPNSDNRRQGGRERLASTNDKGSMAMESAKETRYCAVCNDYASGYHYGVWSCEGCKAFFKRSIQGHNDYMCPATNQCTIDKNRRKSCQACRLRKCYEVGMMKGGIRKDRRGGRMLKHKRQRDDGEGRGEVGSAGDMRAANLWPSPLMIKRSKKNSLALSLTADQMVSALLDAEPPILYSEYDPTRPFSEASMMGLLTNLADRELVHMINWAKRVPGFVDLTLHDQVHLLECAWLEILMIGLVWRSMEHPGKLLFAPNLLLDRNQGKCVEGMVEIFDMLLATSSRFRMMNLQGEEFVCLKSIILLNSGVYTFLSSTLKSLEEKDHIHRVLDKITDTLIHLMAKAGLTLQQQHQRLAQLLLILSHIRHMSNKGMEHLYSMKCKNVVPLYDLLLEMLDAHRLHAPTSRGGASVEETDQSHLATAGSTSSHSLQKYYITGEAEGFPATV
Procedure, shortened: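 ER-alpha-UAS-bla GripTite HEK 293 cells in medium with 2% charcoal/dextran-treated FBS were preincubated 4 h at 37 C, dosed with compound (1:2 titration), stimulated with 0.5nM 17-beta-estradiol for 18 h, then read by CCF4 beta-lactamase fluorescence.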

[15] = target: Estrogen receptor (Homo sapiens) (UniProt P03372); assay: qHTS assay for small molecule agonists of estrogen receptor alpha signaling (AID 588514; calls by dose curve; further: nearly all actives have a fitted effect of over 70% in size)
Procedure, shortened: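 ER-alpha-UAS-bla GripTite HEK 293 cells in medium with 2% charcoal/dextran-treated FBS were treated with compound titrations at 37 C for 18 hrs; beta-lactamase reporter read by CCF4 fluorescence after 2 hrs at RT.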

[16] = target: Bile acid receptor (Homo sapiens) (UniProt Q96RI1); assay: qHTS assay for small molecule antagonists of farnesoid X receptor signaling (AID 588526; calls by dose curve)
Bile acid receptor (Homo sapiens), sequence (Q96RI1 whole entry, looked up): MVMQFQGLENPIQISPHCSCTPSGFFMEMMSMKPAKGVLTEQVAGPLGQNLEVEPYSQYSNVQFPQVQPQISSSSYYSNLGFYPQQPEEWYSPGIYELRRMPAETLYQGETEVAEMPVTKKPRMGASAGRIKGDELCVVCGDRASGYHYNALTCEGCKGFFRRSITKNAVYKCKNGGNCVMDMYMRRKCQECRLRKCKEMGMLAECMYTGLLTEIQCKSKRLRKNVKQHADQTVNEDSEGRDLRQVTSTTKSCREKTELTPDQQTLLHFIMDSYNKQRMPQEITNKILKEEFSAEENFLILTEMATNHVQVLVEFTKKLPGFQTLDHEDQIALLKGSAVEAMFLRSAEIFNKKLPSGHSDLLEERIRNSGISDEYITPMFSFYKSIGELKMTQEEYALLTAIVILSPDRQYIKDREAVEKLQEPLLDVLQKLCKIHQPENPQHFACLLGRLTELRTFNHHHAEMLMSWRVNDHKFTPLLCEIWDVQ
Procedure, shortened: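 Concentration-response titrations were fitted to the Hill equation for half-maximal inhibition and maximal response, with data normalised to 50 uM chenodeoxycholic acid and DMSO control wells. Cells: FXR-UAS-bla HEK293T, dialyzed FBS.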

[17] = target: Glucocorticoid receptor (Homo sapiens) (UniProt P04150); assay: qHTS assay for small molecule antagonists of glucocorticoid receptor signaling (AID 588533; active means well fitted inhibition curve with a large enough effect in the signal ratio, with a control signal flat, not every such curve was filed as active; the % refers to the signal ratio;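 further: cells stimulated with 2 nM dexamethasone as agonist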)
Glucocorticoid receptor (Homo sapiens), sequence (P04150 whole entry, looked up): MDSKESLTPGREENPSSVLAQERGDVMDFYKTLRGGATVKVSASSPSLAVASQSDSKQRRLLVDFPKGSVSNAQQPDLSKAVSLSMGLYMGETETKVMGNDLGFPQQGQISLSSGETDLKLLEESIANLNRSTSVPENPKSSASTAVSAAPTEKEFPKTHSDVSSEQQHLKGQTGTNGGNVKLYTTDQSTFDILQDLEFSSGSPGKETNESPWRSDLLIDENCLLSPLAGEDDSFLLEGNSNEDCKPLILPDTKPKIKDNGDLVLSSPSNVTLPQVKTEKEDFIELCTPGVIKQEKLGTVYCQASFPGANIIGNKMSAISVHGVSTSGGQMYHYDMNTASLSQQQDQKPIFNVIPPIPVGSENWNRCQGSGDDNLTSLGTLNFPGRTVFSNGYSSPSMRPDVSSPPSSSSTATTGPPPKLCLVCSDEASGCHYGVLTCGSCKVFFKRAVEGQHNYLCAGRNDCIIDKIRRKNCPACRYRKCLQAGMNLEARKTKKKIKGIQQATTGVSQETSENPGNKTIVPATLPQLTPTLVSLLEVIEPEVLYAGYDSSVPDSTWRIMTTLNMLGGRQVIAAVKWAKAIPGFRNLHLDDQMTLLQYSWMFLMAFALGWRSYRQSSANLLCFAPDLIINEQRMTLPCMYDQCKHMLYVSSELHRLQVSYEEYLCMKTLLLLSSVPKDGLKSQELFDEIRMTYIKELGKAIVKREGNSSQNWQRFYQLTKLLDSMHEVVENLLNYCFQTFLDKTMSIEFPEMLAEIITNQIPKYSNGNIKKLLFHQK
Procedure, shortened: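 Antagonist-mode qHTS: compound titrations added to GRE-bla HeLa cells, then dexamethasone 2 nM final; 18 h, 37 C. CCF4 FRET fluorescence normalized to dexamethasone and DMSO; IC50 from Hill fit.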

[18] = target: Peroxisome proliferator-activated receptor gamma (Homo sapiens) (UniProt P37231); assay: qHTS assay for small molecule agonists of peroxisome proliferator-activated receptor gamma signaling (AID 588536; active means well fitted curve in the direction sought with a large enough effect in the signal ratio, with a control signal flat, not every such curve was filed as active; the % refers to the signal ratio)
Peroxisome proliferator-activated receptor gamma (Homo sapiens), sequence (P37231 whole entry, looked up): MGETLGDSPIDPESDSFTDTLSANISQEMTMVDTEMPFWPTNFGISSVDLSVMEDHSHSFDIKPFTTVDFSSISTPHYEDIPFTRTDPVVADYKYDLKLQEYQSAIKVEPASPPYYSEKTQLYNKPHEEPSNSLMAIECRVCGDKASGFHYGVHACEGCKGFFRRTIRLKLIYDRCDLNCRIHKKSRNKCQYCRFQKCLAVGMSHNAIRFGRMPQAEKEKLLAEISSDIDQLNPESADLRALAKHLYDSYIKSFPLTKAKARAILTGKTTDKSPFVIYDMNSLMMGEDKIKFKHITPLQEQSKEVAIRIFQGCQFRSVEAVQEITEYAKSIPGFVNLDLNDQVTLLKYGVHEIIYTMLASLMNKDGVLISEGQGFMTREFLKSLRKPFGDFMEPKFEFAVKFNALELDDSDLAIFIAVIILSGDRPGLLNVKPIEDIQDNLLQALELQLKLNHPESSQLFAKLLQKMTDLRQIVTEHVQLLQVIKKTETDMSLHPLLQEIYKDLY
Procedure, shortened: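 PPAR-gamma-UAS-bla HEK293 cells in medium with 1% charcoal/dextran-treated FBS were exposed to compounds for 16 h at 37 C. Beta-lactamase activity was read with CCF4 substrate (405 nm excitation, 460/530 nm emission).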

[19] = target: Peroxisome proliferator-activated receptor gamma (Homo sapiens) (UniProt P37231); assay: qHTS assay for small molecule antagonists of peroxisome proliferator-activated receptor gamma signaling (AID 588537; active means well fitted inhibition curve with a large enough effect in the signal ratio, with a control signal flat, not every such curve was filed as active; the % refers to the signal ratio;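 further: reporter cells co-stimulated with 50 nM rosiglitazone agonist during compound treatment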)
Procedure, shortened: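 PPAR-gamma-UAS-bla HEK293 cells (3000/well, 1% charcoal/dextran-stripped FBS) were preincubated 6-6.5 h at 37 C, given titrated compounds, then stimulated with 50 nM rosiglitazone for 16 h. Beta-lactamase activity was read with CCF4 dye; IC50 came from Hill fits.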

[20] = target: Vitamin D3 receptor (Homo sapiens) (UniProt P11473); assay: qHTS assay for small molecule antagonists of vitamin D receptor signaling (AID 588541; calls by dose curve;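 further: receptor activated by calcitriol during compound treatment; series mostly up to about 77 µM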)
Vitamin D3 receptor (Homo sapiens), sequence (P11473 whole entry, looked up): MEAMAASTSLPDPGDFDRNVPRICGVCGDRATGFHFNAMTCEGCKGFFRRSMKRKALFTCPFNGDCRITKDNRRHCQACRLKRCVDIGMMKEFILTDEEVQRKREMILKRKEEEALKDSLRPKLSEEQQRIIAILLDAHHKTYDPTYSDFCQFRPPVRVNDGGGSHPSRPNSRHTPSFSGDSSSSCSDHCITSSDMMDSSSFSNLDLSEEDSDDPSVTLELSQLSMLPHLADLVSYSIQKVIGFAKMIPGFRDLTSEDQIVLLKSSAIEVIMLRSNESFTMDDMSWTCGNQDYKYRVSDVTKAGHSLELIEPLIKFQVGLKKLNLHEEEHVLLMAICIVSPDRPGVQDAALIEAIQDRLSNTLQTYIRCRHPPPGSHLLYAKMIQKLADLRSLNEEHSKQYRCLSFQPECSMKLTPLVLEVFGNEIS
Procedure, shortened: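 VDR-UAS-bla HEK293T cells (2000/well, 2% charcoal-stripped FBS) were treated with titrated compounds plus 1-alpha,25-dihydroxyvitamin D3 (50 nM or 3 nM final) for 16 h at 37 C. CCF4 beta-lactamase fluorescence was read; Hill fits gave IC50.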

[21] = target: Vitamin D3 receptor (Homo sapiens) (UniProt P11473); assay: qHTS assay for small molecule agonists of vitamin D receptor signaling (AID 588543; calls by dose curve)
Procedure, shortened: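 GeneBLAzer VDR-UAS-bla HEK293T cells in 2% charcoal-stripped FBS medium were dosed with compound titrations for 16 h at 37 °C; CCF4 β-lactamase readout (405 nm ex, 460/530 nm em). EC50 and efficacy from Hill fits, normalized to 50 nM calcitriol (100%) and DMSO (0%).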

[22] = qHTS assay for small molecule agonists of retinoid X receptor alpha signaling (AID 588544; calls by dose curve); conditions: HEK293T RXRa-UAS-bla, beta-lactamase reporter, 18 h; 530 nm emission
[23] = target: Retinoic acid receptor RXR-alpha (Homo sapiens) (UniProt P19793); assay: as above
Retinoic acid receptor RXR-alpha (Homo sapiens), sequence (P19793 whole entry, looked up): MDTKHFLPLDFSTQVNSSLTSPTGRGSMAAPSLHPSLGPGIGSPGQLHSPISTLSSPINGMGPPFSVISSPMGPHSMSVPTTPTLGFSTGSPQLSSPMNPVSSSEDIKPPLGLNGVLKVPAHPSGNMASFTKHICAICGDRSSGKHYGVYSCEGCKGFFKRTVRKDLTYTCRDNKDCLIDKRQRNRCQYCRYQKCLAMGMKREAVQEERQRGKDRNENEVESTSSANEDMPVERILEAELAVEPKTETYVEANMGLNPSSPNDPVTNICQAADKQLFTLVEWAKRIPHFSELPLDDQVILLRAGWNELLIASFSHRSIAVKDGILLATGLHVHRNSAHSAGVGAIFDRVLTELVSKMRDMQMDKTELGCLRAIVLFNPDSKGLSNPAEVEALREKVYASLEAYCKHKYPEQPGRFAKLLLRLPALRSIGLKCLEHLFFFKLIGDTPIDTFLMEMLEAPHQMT

COC(=O)c1ccccc1C(=O)OC
outcome [1]: inactive
outcome [2]: inactive
outcome [3]: inactive
Potency [4]: inactive
outcome [5]: inactive
outcome [6]: inactive
outcome [7]: inactive
outcome [8]: inactive
outcome [9]: inactive
outcome [10]: inactive
outcome [11]: inactive
Potency [12]: inactive
outcome [13]: inactive
Potency [14]: inactive
Potency [15]: inactive
Potency [16]: inactive
Potency [17]: inactive
outcome [18]: inactive
Potency [19]: inactive
outcome [20]: inactive
Potency [21]: inactive
max response [22]: -8.66%
outcome [23]: inactive
